Measured values reported in the supplement of paper PMC6992640.
Counter-ions that a name gives are not always drawn.

Experiments:
HCI01 = cells of a triple-negative basal-like breast cancer xenograft; experiment: cell viability of combination (% of vehicle); higher = less cytotoxic; details: 1 µM; 72 h; partner dose: 10 nM
Method: (§1)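 PDX cells were treated for 72 h with each drug at 1 µM plus afatinib (10 nM; 1 µM for WHIM30). Luciferase viability is expressed as percent of vehicle.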

WHIM2 = cells of a triple-negative basal-like breast cancer xenograft; experiment: as above; details: 1 µM; 72 h; partner dose: 10 nM
Method: as §1

| Structure (SMILES) | cell viability of combination (HCI01) | cell viability of combination (WHIM2) |
| --- | --- | --- |
| Cc1ccc(-n2[nH]c(C)c(NN=C3C=CC=C(c4cccc(C(=O)O)c4)C3=O)c2=O)cc1C [Eltrombopag] + CN(C)C/C=C/C(=O)Nc1cc2c(Nc3ccc(F)c(Cl)c3)ncnc2cc1O[C@H]1CCOC1 [Afatinib] | 52.9 | 48.5 |
| C=C1C(=CC=C2CCCC3(C)C2CCC3C(C)C=CC(C)C(C)C)CC(O)CC1O (stereo not given) [Doxercalciferol] + CN(C)C/C=C/C(=O)Nc1cc2c(Nc3ccc(F)c(Cl)c3)ncnc2cc1O[C@H]1CCOC1 [Afatinib] | 44.8 | 37.1 |
| CC(NCCCc1cccc(C(F)(F)F)c1)c1cccc2ccccc12 (stereo not given) [Cinacalcet] + CN(C)C/C=C/C(=O)Nc1cc2c(Nc3ccc(F)c(Cl)c3)ncnc2cc1O[C@H]1CCOC1 [Afatinib] | 51.6 | 46.1 |
| COC(=O)c1ccc2c(c1)NC(=O)C2=C(Nc1ccc(N(C)C(=O)CN2CCN(C)CC2)cc1)c1ccccc1 [Nintedanib (BIBF 1120)] + CN(C)C/C=C/C(=O)Nc1cc2c(Nc3ccc(F)c(Cl)c3)ncnc2cc1O[C@H]1CCOC1 [Afatinib] | 45 | 22.5 |
| CCCSc1nc(NC2CC2c2ccc(F)c(F)c2)c2nnn(C3CC(OCCO)C(O)C3O)c2n1 (stereo not given) [Ticagrelor] + CN(C)C/C=C/C(=O)Nc1cc2c(Nc3ccc(F)c(Cl)c3)ncnc2cc1O[C@H]1CCOC1 [Afatinib] | 57.8 | 43 |
| COC(=O)C12CCC(C)(C)CC1C1C(=O)C=C3C4(C)C=C(C#N)C(=O)C(C)(C)C4CCC3(C)C1(C)CC2 (stereo not given) [Bardoxolone methyl] + CN(C)C/C=C/C(=O)Nc1cc2c(Nc3ccc(F)c(Cl)c3)ncnc2cc1O[C@H]1CCOC1 [Afatinib] | 53.5 | 30.4 |
| Clc1ccc(C(Cn2ccnc2)OCc2ccc(Sc3ccccc3)cc2)c(Cl)c1.O=[N+]([O-])O (stereo not given) [Fenticonazole Nitrate] + CN(C)C/C=C/C(=O)Nc1cc2c(Nc3ccc(F)c(Cl)c3)ncnc2cc1O[C@H]1CCOC1 [Afatinib] | 49.2 | 49.9 |
| CC[C@@H]1/C=C(\C)C[C@H](C)C[C@H](OC)[C@H]2O[C@@](O)(C(=O)C(=O)N3CCCC[C@H]3C(=O)O[C@H](/C(C)=C/[C@@H]3CC[C@H](Cl)[C@H](OC)C3)[C@H](C)[C@@H](O)CC1=O)[C@H](C)C[C@@H]2OC [Pimecrolimus] + CN(C)C/C=C/C(=O)Nc1cc2c(Nc3ccc(F)c(Cl)c3)ncnc2cc1O[C@H]1CCOC1 [Afatinib] | 51.2 | 42.6 |
| CCOc1cc2ncc(C#N)c(Nc3ccc(OCc4ccccn4)c(Cl)c3)c2cc1NC(=O)C=CCN(C)C [Neratinib (HKI-272)] + CN(C)C/C=C/C(=O)Nc1cc2c(Nc3ccc(F)c(Cl)c3)ncnc2cc1O[C@H]1CCOC1 [Afatinib] | 60.9 | 25.5 |
| CCN1CCN(Cc2ccc(Nc3ncc(F)c(-c4cc(F)c5nc(C)n(C(C)C)c5c4)n3)nc2)CC1.CS(=O)(=O)O + CN(C)C/C=C/C(=O)Nc1cc2c(Nc3ccc(F)c(Cl)c3)ncnc2cc1O[C@H]1CCOC1 [Afatinib] | 40.5 | 82.2 |
| COc1nc2ccc(Br)cc2cc1[C@@H](c1ccccc1)[C@@](O)(CCN(C)C)c1cccc2ccccc12 [Bedaquiline fumarate] + CN(C)C/C=C/C(=O)Nc1cc2c(Nc3ccc(F)c(Cl)c3)ncnc2cc1O[C@H]1CCOC1 [Afatinib] | 52.9 | 49 |
| Cl.Fc1ccc(C2CCNCC2COc2ccc3c(c2)OCO3)cc1 (stereo not given) [Paroxetine HCl] + CN(C)C/C=C/C(=O)Nc1cc2c(Nc3ccc(F)c(Cl)c3)ncnc2cc1O[C@H]1CCOC1 [Afatinib] | 52.3 | 49.6 |
| CC(C)(C)NC(=O)C1CC2CCCCC2CN1CC(O)C(Cc1ccccc1)NC(=O)C(CC(N)=O)NC(=O)c1ccc2ccccc2n1.CS(=O)(=O)O (stereo not given) [Saquinavir mesylate] + CN(C)C/C=C/C(=O)Nc1cc2c(Nc3ccc(F)c(Cl)c3)ncnc2cc1O[C@H]1CCOC1 [Afatinib] | 48.2 | 47.9 |
| CCCCc1oc2ccccc2c1C(=O)c1cc(I)c(OCCN(CC)CC)c(I)c1.Cl [Amiodarone HCl] + CN(C)C/C=C/C(=O)Nc1cc2c(Nc3ccc(F)c(Cl)c3)ncnc2cc1O[C@H]1CCOC1 [Afatinib] | 68.8 | 57.7 |
| Cc1cccc(CN2CCN(C(c3ccccc3)c3ccc(Cl)cc3)CC2)c1.Cl.Cl (stereo not given) [Meclizine 2HCl] + CN(C)C/C=C/C(=O)Nc1cc2c(Nc3ccc(F)c(Cl)c3)ncnc2cc1O[C@H]1CCOC1 [Afatinib] | 65.4 | 53.1 |
| CC(=O)C1(O)Cc2c(O)c3c(c(O)c2C(OC2CC(N)C(O)C(C)O2)C1)C(=O)c1ccccc1C3=O.Cl (stereo not given) [Idarubicin HCl] + CN(C)C/C=C/C(=O)Nc1cc2c(Nc3ccc(F)c(Cl)c3)ncnc2cc1O[C@H]1CCOC1 [Afatinib] | 131 | 11.7 |
| CNC(=O)c1cc(Oc2ccc(NC(=O)Nc3ccc(Cl)c(C(F)(F)F)c3)c(F)c2)ccn1 [Regorafenib] + CN(C)C/C=C/C(=O)Nc1cc2c(Nc3ccc(F)c(Cl)c3)ncnc2cc1O[C@H]1CCOC1 [Afatinib] | 46.8 | 44.2 |
| CNCCCC12CCC(c3ccccc31)c1ccccc12.Cl [Maprotiline HCl] + CN(C)C/C=C/C(=O)Nc1cc2c(Nc3ccc(F)c(Cl)c3)ncnc2cc1O[C@H]1CCOC1 [Afatinib] | 55.1 | 46 |
| COc1cc(C(=O)O)ccc1NC(=O)C1NC(CC(C)(C)C)C(C#N)(c2ccc(Cl)cc2F)C1c1cccc(Cl)c1F (stereo not given) + CN(C)C/C=C/C(=O)Nc1cc2c(Nc3ccc(F)c(Cl)c3)ncnc2cc1O[C@H]1CCOC1 [Afatinib] | 49.1 | 44.7 |
| O=C(NC1CCN(CCCCC2(C(=O)NCC(F)(F)F)c3ccccc3-c3ccccc32)CC1)c1ccccc1-c1ccc(C(F)(F)F)cc1 [Lomitapide] + CN(C)C/C=C/C(=O)Nc1cc2c(Nc3ccc(F)c(Cl)c3)ncnc2cc1O[C@H]1CCOC1 [Afatinib] | 55 | 27.4 |
| CN(C)CC=CC(=O)Nc1cc2c(Nc3ccc(F)c(Cl)c3)ncnc2cc1OC1CCOC1 (stereo not given) [Afatinib (BIBW2992)] + CN(C)C/C=C/C(=O)Nc1cc2c(Nc3ccc(F)c(Cl)c3)ncnc2cc1O[C@H]1CCOC1 [Afatinib] | 44.6 | 32.4 |
| N.N.O=C([O-])C1(C(=O)[O-])CCC1.[Pt+2] [Carboplatin] + CN(C)C/C=C/C(=O)Nc1cc2c(Nc3ccc(F)c(Cl)c3)ncnc2cc1O[C@H]1CCOC1 [Afatinib] | 60.1 | 53.1 |
| COc1cc2nccc(Oc3ccc(NC(=O)C4(C(=O)Nc5ccc(F)cc5)CC4)cc3)c2cc1OC.O=C(O)CC(O)C(=O)O [Cabozantinib malate (XL184)] + CN(C)C/C=C/C(=O)Nc1cc2c(Nc3ccc(F)c(Cl)c3)ncnc2cc1O[C@H]1CCOC1 [Afatinib] | 50.8 | 43.2 |
| CC(C)CC(NC(=O)C(CCc1ccccc1)NC(=O)CN1CCOCC1)C(=O)NC(Cc1ccccc1)C(=O)NC(CC(C)C)C(=O)C1(C)CO1 (stereo not given) [Carfilzomib (PR-171)] + CN(C)C/C=C/C(=O)Nc1cc2c(Nc3ccc(F)c(Cl)c3)ncnc2cc1O[C@H]1CCOC1 [Afatinib] | 17.5 | 26.7 |
| CNC(=O)c1cc(Oc2ccc(NC(=O)Nc3ccc(Cl)c(C(F)(F)F)c3)cc2)ccn1.Cc1ccc(S(=O)(=O)O)cc1 [Sorafenib Tosylate] + CN(C)C/C=C/C(=O)Nc1cc2c(Nc3ccc(F)c(Cl)c3)ncnc2cc1O[C@H]1CCOC1 [Afatinib] | 46.6 | 42.4 |
| CCCCCCCCCCCC1=C(O)C(=O)C=C(O)C1=O [Embelin] + CN(C)C/C=C/C(=O)Nc1cc2c(Nc3ccc(F)c(Cl)c3)ncnc2cc1O[C@H]1CCOC1 [Afatinib] | 52.9 | 42.9 |
| Cc1c(C(=O)NN2CCCCC2)nn(-c2ccc(Cl)cc2Cl)c1-c1ccc(Cl)cc1 [Rimonabant] + CN(C)C/C=C/C(=O)Nc1cc2c(Nc3ccc(F)c(Cl)c3)ncnc2cc1O[C@H]1CCOC1 [Afatinib] | 56.7 | 48.4 |
| Clc1ccc(CSC(Cn2ccnc2)c2ccc(Cl)cc2Cl)cc1.O=[N+]([O-])O (stereo not given) [Sulconazole Nitrate] + CN(C)C/C=C/C(=O)Nc1cc2c(Nc3ccc(F)c(Cl)c3)ncnc2cc1O[C@H]1CCOC1 [Afatinib] | 62.8 | 49.5 |
| C#Cc1cccc(Nc2ncnc3cc(OCCOC)c(OCCOC)cc23)c1 [Erlotinib] + CN(C)C/C=C/C(=O)Nc1cc2c(Nc3ccc(F)c(Cl)c3)ncnc2cc1O[C@H]1CCOC1 [Afatinib] | 41.1 | 42 |
| CCN(CC)CCNC(=O)c1c(C)[nH]c(C=C2C(=O)Nc3ccc(F)cc32)c1C [Sunitinib] + CN(C)C/C=C/C(=O)Nc1cc2c(Nc3ccc(F)c(Cl)c3)ncnc2cc1O[C@H]1CCOC1 [Afatinib] | 38.8 | 25.7 |
